Out of some 23,000 compounds screened, about 30 (0.1%) showed an effect of 50% or more. The entries come from a sample that favours strong results as a whole. Entries with a potency or affinity are not part of this list.

One may read the Inhibition as the relative decrease from the control value, in per cent.

For this test, the system named is Pseudomonas aeruginosa. Particulars: Concentration 20 uM; ASSAY_TEST Inhibition of Bacterial Growth; detection method Absorption (OD600); MEDIA CAMHB; plate type 384well; NBS; CORNING #3640; time 18 hr.
On to `Cl.O=C(Nc1ccc(N2CCNCC2)nc1)c1oc(-c2ccccc2)nc1C(F)(F)F`, for which the Inhibition is reported as -17.92%.

In the case of `N=C(N)c1ccc(-c2cc(-c3ccccc3)on2)cc1`, the Inhibition turned out to be 13.36%.

Consider `CC(C)=CCC/C(C)=C\CNCCNC1C2CC3CC(C2)CC1C3` (centres undefined), for which the Inhibition turned out to be 27.33%.

As for `O=C(c1ccc(F)cc1)N(CCNc1ccccc1)c1ccccc1`, the Inhibition is 12.58%.

These data come from ChEMBL document CHEMBL4513149, “CO-ADD screening of MMV (CH) - MMV compounds” (2021).
